D1 ag: agonists of human D1 dopamine receptor; P21728; HEK293 T-REx D1 cells, calcium flux, agonist mode; activation, % at 2 µM; hit rate 1% among 360,000; AID 504660
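Inducible HEK293 T-REx D1 cells, force-coupled to calcium signalling, were plated at 4000 cells/well with tetracycline and held overnight at 30 C. After no-wash calcium dye loading, compound-evoked calcium rise over 180 s flagged agonists.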
D1 potentiator: human D1 dopamine receptor positive modulation; hit rate 0.036% among 360,000; AID 504651; HEK293 TREx D1 cells, calcium flux, dopamine EC20 potentiation; potentiation, % at 10 µM; P21728; in the data active = potentiation above about 30%
D1 antagonist: antagonists of human D1 dopamine receptor | HEK293 TREx D1 cells, calcium flux, dopamine EC80; active compounds read low | P21728 | hit rate 3.2% among 360,000 | activity change, negative = inhibition, % at 10 µM; in the data active = activity change below about -30%
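HEK293 T-REx cells expressing inducible, force-coupled D1 receptor; no-wash Ca dye, 30–90 min RT. Cmpd → 180 s read at 1 Hz → EC80 DA → 180 s read.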
TRHR agonist: activates the human TRH receptor; TRHR cells, calcium flux fluo-8, FDSS agonist mode; activation, % at 2 µM; hit rate 0.18% among 360,000; AID 493084
Target sequence (P34981 whole entry, looked up): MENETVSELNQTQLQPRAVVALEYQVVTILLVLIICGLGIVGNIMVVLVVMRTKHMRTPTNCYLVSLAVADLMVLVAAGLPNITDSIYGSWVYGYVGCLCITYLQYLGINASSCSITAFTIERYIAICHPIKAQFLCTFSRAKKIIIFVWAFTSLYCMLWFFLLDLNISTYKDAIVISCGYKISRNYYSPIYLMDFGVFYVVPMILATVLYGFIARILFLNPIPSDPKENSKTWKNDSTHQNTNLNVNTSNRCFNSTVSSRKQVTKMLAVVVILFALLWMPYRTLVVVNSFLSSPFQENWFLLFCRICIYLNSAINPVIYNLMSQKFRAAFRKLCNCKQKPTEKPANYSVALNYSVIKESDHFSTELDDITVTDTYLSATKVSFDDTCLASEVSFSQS
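TRHR-expressing cells, plated overnight in medium with 10% serum, were loaded with fluo-8 calcium dye at room temperature. After a 10 s baseline, library compound was pin-added and calcium release was recorded kinetically (ex 480/em 530) as agonist response.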
TRHR PAM: allosteric enhancers of human TRH receptor; P34981; TRHR cells, fluo-8 calcium fluorescence, EC20 TRH enhancement; enhancement, % at 2 µM; hit rate 0.66% among 360,000; AID 493056; in the data active = enhancement above about 30%
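TRHR-expressing cells loaded with fluo-8 calcium dye were read kinetically (ex 480/em 530) during compound addition, then stimulated with an EC20 of TRH (10 nM final). Enhancement of the Gq-mediated intracellular calcium response was scored.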
A number is an active result; i = inactive; nt = not tested or not shown. Shown are actives, neighbours in structure and some others; about 4.7% of the full set was active somewhere. Rule as the data show it, unless noted: active = activation above about 30%; inactive = the rest.

SMILES	D1 ag	D1 potentiator	D1 antagonist	TRHR agonist	TRHR PAM
CCOc1cc(Br)c(CN2C(=O)NC3(CCCCCC3)C2=O)cc1OCC	i	i	i	i	i
CSc1ncccc1C(=O)OCC(=O)c1cc(C)n(CC2CCCO2)c1C (stereo not given)	i	i	-34	i	i
N#CC1=C2SCC(O)(c3ccccc3)N2C(=O)CC1c1cccs1 (stereo not given)	63	i	i	i	i
Cc1cc(C)c(-n2nnnc2SCC(=O)c2cccs2)c(C)c1	i	i	-42.3	i	i
COC(=O)/C=C1/N/C(=N\c2nc(C)cc(C)n2)N(c2ccccc2)C1=O	i	i	i	i	i
OC(CNCCc1ccc(Cl)cc1)COc1cc(Cl)ccc1Cl (stereo not given)	35	i	i	i	i
COc1ccc(CNC(=O)C/C(C)=N/NC(=O)c2cnccn2)cc1	35	i	i	i	i
Cc1c(Cl)c([N+](=O)[O-])nn1CCCC(=O)Nc1cccc(Cl)c1	i	i	-32.0	i	i
COc1cccc(NC(=S)NNC(=O)Cn2nc([N+](=O)[O-])cc2C)c1	i	i	i	i	40.7
Cc1ccc2c(=O)cc(C(=O)Nc3ccc(S(=O)(=O)N4CCCCC4)cc3)oc2c1	i	i	i	i	i
Cc1csc2nc(COC(=O)COc3ccccc3F)cc(=O)n12	i	i	-46.4	i	i
Cn1cc(/C=C(\C#N)C(=O)Nc2ncc(Cc3cccc(Cl)c3)s2)c2ccccc21	i	i	i	i	i
CC(Sc1nnc(N)s1)C(=O)NCc1ccc2c(c1)OCO2 (stereo not given)	i	i	i	i	i
CCC1CN(CC(=O)NCc2cccc(Br)c2)c2ccccc2S1 (stereo not given)	i	i	-35	i	i
Cc1cc2c(s1)c1cnn(Cc3cc(Cl)ccc3F)c(=O)c1n2C	i	i	i	i	i
CCOCCCNC(=O)CCCn1nc(C)n2c(cc3sccc32)c1=O	i	i	-39	i	i
CCOc1ccc(S(=O)(=O)n2ccnc2C)cc1	i	i	i	i	i
CCOC(=O)C1(CCOc2ccccc2)CCN(Cc2ccc(O)c(Cl)c2)CC1	i	i	-39	i	i
CC(=O)Nc1ccc(S(=O)(=O)N2CCN(Cc3cccs3)CC2)cc1	i	i	-39	i	i
Cc1nc(-c2ccccc2)sc1C1(C)CC(c2c(Cl)cccc2Cl)=NO1 (stereo not given)	i	i	i	i	i
Cn1cc(CN2CCN(CCO)CC2)c(-c2ccc(Oc3ccccc3)cc2)n1	i	i	i	i	i
O=C(CNC(=O)c1ccccc1)N[C@@H](C(=O)Nc1cc(C(F)(F)F)ccc1Cl)c1ccccc1	i	i	i	i	i
C=CCc1ccccc1OCC(O)CN1CCN(c2ccc(OC)cc2)CC1 (stereo not given)	i	i	-64	i	i
Cc1nc(CNS(=O)(=O)c2ccc3c(c2)CCCC3)cs1	i	i	-46	i	i
O=C(NCc1ccccc1Br)C1CCCO1 (stereo not given)	i	i	i	i	i
SMILES	D1 ag	D1 potentiator	D1 antagonist	TRHR agonist	TRHR PAM
O=S(=O)(Nc1cccc2cccnc12)c1cccs1	i	i	i	i	i
Nc1nc(-c2ccccc2)c(-c2ccc([N+](=O)[O-])cc2)s1	71	i	i	i	i
Cc1ccc(C(=O)NCCCNC(=O)c2ccccn2)cc1	i	i	i	i	i
Cc1cc2[nH]c(=O)c(=O)[nH]c2cc1S(=O)(=O)NC1CCCCC1C (stereo not given)	i	i	i	i	i
N=c1n(CCN2CCCCC2)c2ccccc2n1CC(O)COc1ccccc1 (stereo not given)	i	i	i	i	i
CCOc1ccccc1C1N=C(N)Nc2nc3ccccc3n21 (stereo not given)	i	i	i	i	i
COc1cc(C(=O)NCC(=O)N/N=C/c2ccccn2)cc(OC)c1OC	i	i	i	i	35
COc1cccc(C2=CC(c3ccc(N(C)C)cc3)n3nnnc3N2)c1 (stereo not given)	i	i	-36	i	i
COC(=O)c1ccccc1NS(=O)(=O)c1ccc(NC(C)=O)cc1	i	i	i	i	i
COc1ccc(CN/C(C)=C(/C#N)C(N)=O)cc1OC	i	i	-66.5	i	i
CCN(CC)C(=S)SCC(=O)Nc1ncc2c(n1)CCCC2=O	i	i	-33	i	i
CCCCCN(C(=O)COC(=O)c1ccc(Br)o1)c1c(N)n(CCCC)c(=O)[nH]c1=O	i	i	i	i	i
Cc1ccc(-n2c(=O)c3c(cnn3C)n(Cc3ccccc3F)c2=O)cc1	i	i	i	i	i
Cc1ccc(-n2nnnc2SCC(=O)c2c(N)n(C3CC3)c(=O)[nH]c2=O)c(C)c1	i	nt	i	i	i
CCOC(=O)c1c(C)[nH]c(C)c1C(=O)COC(=O)/C=C/c1ccc(OC(F)F)cc1	i	33	i	i	i
COc1ccc(OC)c(NC(=O)Nc2ccc3c(c2)CCC3)c1	i	i	-49	i	i
COc1ccc(N2CCN(C(=O)C3(S(=O)(=O)c4ccc(C)cc4)CC3)CC2)cc1	i	i	-58	i	i
CCC(=O)N1CCc2cc(S(=O)(=O)CCC(=O)Nc3ccc(C)cn3)ccc21	i	i	i	i	i
Cc1ccc(-c2nn(-c3ccc(F)cc3)cc2C(=O)N(C)CC(=O)Nc2ccc(N3CCOCC3)cc2)cc1	i	i	i	i	i
Cc1ccc(NC(=O)c2nc(S(C)(=O)=O)ncc2N(Cc2ccco2)Cc2ccco2)cc1C	i	i	i	i	i
O=C(OCCOCCN=C1NS(=O)(=O)c2ccccc21)c1ccccc1Br	i	i	i	i	i
Nc1ccc(C23CC4CC(CC(CO)(C4)C2)C3)cc1	i	i	i	i	i
CC(C)C(=O)N1CCN(c2ccc(NC(=O)c3ccc([N+](=O)[O-])o3)cc2Cl)CC1	i	i	-41	i	i
COc1cccc(C=Nc2ccc(N3CCOCC3)cc2)c1O	i	i	i	i	36.1
N#C/C(=C\c1ccc(Cl)cc1)C(=O)NCC1CCCO1 (stereo not given)	i	i	i	i	i
Cc1cc(-c2n[nH]c(=S)n2/N=C/c2ccc(C)o2)n[nH]1	i	i	i	i	39.8
COc1ccc(CCNC(=O)COC(=O)C2CC2C)cc1OC (stereo not given)	i	i	i	i	i
CNc1nc(Oc2ccccc2C(=O)OC)nc(SC)n1	i	i	-40	i	i

Bioassay records as filed in PubChem.
